# In PubChem BioAssay:
# Assay: binders of probe aHhip on microarray, primary screen, stem cell growth factor project, biochemical, small-molecule microarray, fluorescence 635/667 (AID 1087);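 also: score merges spot fluorescence at 667nm with spot signal to noise ratio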
# Conditions: higher = more signal
row,Compound,composite z-score
1,COC(=O)c1ccc(OC)c(/C=C\CC(CCc2ccccc2)OC(C)=O)c1 (stereo not given),0.101
2,C[N+](C)(C)CCCC[C@@H]1NC(=O)[C@H]2C[C@@H](C(=O)NCCCCCCN)[C@@H](c3cccc(OCCO)c3)N2C1=O,1.13
3,C/C=C/[C@@H](CCn1cc([C@H](O)c2ccccc2)nn1)[Si](C)(C)c1ccc(OC)cc1,-0.236
4,CCCCCCCCCCC(O)C1C=CC2C(=O)NC(=O)C2N1Nc1ccccn1 (stereo not given),-0.236
5,COC(=O)[C@@]1(Cc2ccc(F)cc2)[C@H]2c3cc(C(=O)N(C)C)n(CCSCCO)c3C[C@H]2CN1C(=O)c1ccccc1,-0.0029
6,CC1CC/C=C\[C@H]2OC34C=CCN(Cc5ccccc5)C(=O)[C@H]3N(CCO)C(=O)[C@@H]4C2C(=O)O1 (stereo not given in full),-0.0994
7,C=C(COC)C(=O)CC[C@H](OC(=O)c1ccccc1-c1ccccc1C(=O)O)c1ccc(OCCO)cc1,-0.236
8,C=CCC(OC(C)=O)[C@@H]1[C@@H](N(Cc2cc3ccccc3o2)C(=O)Cc2ccc(OC)cc2)c2cc(OCCCO)ccc2N1C(=O)c1ccc(-c2ccccc2)cc1 (stereo not given in full),0.251
9,CC1CC/C=C\[C@H]2OC34C=CCN(c5ccc(Cl)cc5)C(=O)[C@H]3N(C(CO)C(C)C)C(=O)[C@]4(C)C2C(=O)O1 (stereo not given in full),0.0373
10,O=C1O[C@@H](c2ccccc2)[C@@H](c2ccccc2)N2[C@@H](c3ccc(O)cc3)[C@]3(C(=O)Nc4ccc(C#CC5(O)CCCCCC5)cc43)[C@@H](C(=O)N3CCN(c4ncccn4)CC3)[C@H]12,-0.0994
11,CC[C@@H]1[C@@H]2C3C(=O)N(CC)C(=O)C3CC(=O)[C@@H]2[C@H](c2ccc(C)cc2)N1S(=O)(=O)c1ccc(C)cc1 (stereo not given in full),-0.19
12,COCCOC(=O)N1C(=O)[C@@]2(c3cc(C#CCCO)ccc31)[C@H](C(=O)NC[C@H](O)c1ccccc1)[C@H]1C(=O)O[C@H](c3ccccc3)[C@H](c3ccccc3)N1[C@@H]2c1ccccc1OCCO,-0.0994
13,C=CCOC(=O)[C@@H]1[C@H]2C(=O)O[C@H](c3ccccc3)[C@H](c3ccccc3)N2[C@H](c2ccc(OCCOC(=O)[C@@H]3C[C@@H]4C(=O)N[C@@H](CCCCNC(C)=O)C(=O)N4[C@@H]3c3ccc(O)cc3)cc2)[C@@]12C(=O)Nc1ccc(I)cc12,-0.0346
14,CC(C)CCC[C@@H](C)[C@H]1CC[C@@]2(C)C3=C(CC[C@]12C)[C@@]1(C)CC[C@H](OC(=O)c2ccc(N)cc2)C(C)(C)C1CC3 (stereo not given in full),-0.406
15,CCCN1C(=O)[C@@H]2Cc3c([nH]c4ccccc34)[C@@H](c3cccc(O)c3)N2C1=O,-0.0994
16,C=CCN1C(=O)[C@@]2(O[C@@H](CCn3cc([C@H](O)c4ccccc4)nn3)[C@H]([Si](C)(C)c3ccc(OC)cc3)[C@H]2C)c2cc(NC(=O)c3ccc(OC)cc3)ccc21,0.185
17,COc1ccc([Si](C)(C)[C@@H]2[C@@H](CC(=O)N(CCO)Cc3ccccc3)O[C@]3(C(=O)N(Cc4ccc(N5CCOC5=O)cc4)c4ccccc43)[C@H]2C)cc1,0.113
18,COCCOC(=O)N1C(=O)[C@@]2(c3cc(C#Cc4ccc(OC)cc4)ccc31)[C@H](C(=O)N1CCc3cc(OC)c(OC)cc3C1)[C@H]1C(=O)O[C@H](c3ccccc3)[C@H](c3ccccc3)N1[C@@H]2c1ccc(O)cc1,-0.297
19,CC(C)CNC(=O)[C@@]1(C)c2ccccc2C(=O)N(Cc2ccccc2)[C@H]1c1ccc(CO)cc1,-0.164
20,COc1ccccc1CN1C(=O)c2ccccc2[C@](Cc2ccccc2I)(C(=O)NCCN2CCOCC2)[C@@H]1c1ccc(CO)cc1,-0.189
21,CCCCCCC#C[Si](O[C@H](c1ccccc1)c1cn(Cc2cccc(Cl)c2)nn1)(C(C)C)C(C)C,-0.0994
22,COc1ccc([Si](C)(C)[C@@H]2[C@@H](CCO)O[C@]3(C(=O)N(Cc4ccccc4)c4ccc(N5CCCCC5=O)cc43)[C@H]2C)cc1,-0.0645
23,COC(=O)[C@@]1(Cc2ccc(F)cc2)[C@@H]2[C@@H](CC(=O)[C@H]2CC(=O)C(=O)N2CCCC2)CN1C(=O)c1ccccc1,-0.24
24,COCCOC(=O)N1C(=O)[C@@]2(c3cc(C#CCCO)ccc31)[C@H](c1ccc(OCCO)cc1)N1[C@H](c3ccccc3)[C@H](c3ccccc3)OC(=O)[C@H]1[C@@H]2C(=O)N1CCc2cc(OC)c(OC)cc2C1,-0.0618
25,C=CC[C@]1(C(=O)NCC(O)CO)N=C(c2ccc(OCCCO)cc2)O[C@H]1c1ccccc1N=[N+]=[N-] (stereo not given in full),0.23
